This note sets out measurements from PubChem BioAssay (NCI).

Test [1] in a line: NCI Yeast Anticancer Drug Screen. Data for the rad50 strain (AID 155).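 Also: 0% = growth of vehicle-only cultures of the same strain.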 The following applies: S. cerevisiae rad50 strain growth inhibition; at 50.0 µM; active compounds read high. The gist of the method: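 Genetically altered yeast (DNA repair pathway); compound treatment; growth inhibition vs vehicle ctrl.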
Test [2] is described as follows: NCI Yeast Anticancer Drug Screen. Data for the mec2-1 strain (AID 157). The following applies: S. cerevisiae mec2-1 strain, at 50.0 µM, active compounds read high. The essentials: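 Test agents were screened against the mec2-1 yeast strain, with defined DNA repair or cell cycle alteration. Growth was scored as inhibition against vehicle-only controls.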
Test [3] is described as follows: NCI Yeast Anticancer Drug Screen. Data for the sgs1 mgt1 strain (AID 161).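 Also: 0% = growth of cultures given vehicle only.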 The following applies: S. cerevisiae sgs1 mgt1 strain, at 50.0 µM, active compounds read high. The gist of the method:
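Test agents were incubated with a DNA-repair-mutant yeast strain. Growth was then read and compared against vehicle-treated controls.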

The nature of test [4]: NCI Yeast Anticancer Drug Screen. Data for the cln2 rad14 strain (AID 165).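 Also: 0% = growth equal to vehicle treated cultures.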 Particulars: S. cerevisiae cln2 rad14 strain, at 50.0 µM, active compounds read high. The gist of the method: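 Growth of compound-exposed yeast (cln2 rad14 genotype) measured and expressed as inhibition relative to vehicle.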
Test [5] is described as follows: NCI Yeast Anticancer Drug Screen. Data for the bub3 strain (AID 167). Particulars: S. cerevisiae bub3 mutant strain, at 50.0 µM, active compounds read high. The gist of the method: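 Yeast carrying a defined mutation is treated with each compound, and growth is compared with that of vehicle-exposed cells to give inhibition.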
A short description of test [6]: NCI Yeast Anticancer Drug Screen. Data for the mlh1 rad18 strain (AID 175). The following applies: S. cerevisiae mlh1 rad18 strain growth inhibition; at 50.0 µM; active compounds read high. The essentials: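 In this whole-cell yeast screen, a strain with altered DNA damage repair is challenged with compound, and its growth is measured against matched vehicle-treated controls.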

Molecules are shown by their SMILES. The panel holds about 79,000 compounds, 15% with a hit somewhere; the sample as a whole holds those more often. A number with no mark means an inactive call. Activity calls are given as the source filed them. Rule as the data show it: active = growth inhibition above about 70%; inactive = the rest.

In the case of `Cc1ccc(S(=O)(=O)n2oc(N)c(Cc3ccccc3)c2=O)cc1`, the growth inhibition is -25.4% in test [1]; -0.15% in test [2]; 7.8% in test [3]; -23.5% in test [4]; 19.2% in test [5]; -2.55% in test [6].

With `C[N+]1(C)CC2CCC1C2` (stereo unspecified), the growth inhibition in test [1] is 1.1%; in test [2], 16.1%; in test [3], 17.6%; in test [4], -27.8%; in test [5] it was -9.05%; in test [6] it was -7.1%.

As for `CN(C)Cc1c(-c2ccccc2)c(-c2ccccc2)c2ccccn12`, the growth inhibition in test [1] is -7.15%; in test [2], -21.8%; in test [3], 14.1%; in test [4] it was 2.8%; in test [5], 0.75%; in test [6] it was 9.6%.

As for `COc1cc(C(SCc2ccccc2)SCc2ccccc2)ccc1O`, the growth inhibition was 28.6% in test [1]; 12.2% in test [2]; 30.9% in test [3]; 28.6% in test [4]; 17.4% in test [5]; 28.6% in test [6].

In the case of `Cc1ccc2c(=O)cc(-c3ccccc3)[nH]c2n1`, the growth inhibition is -48% in test [1]; -57% in test [2]; -42.1% in test [3]; 11.8% in test [4]; -59.1% in test [5]; -41.1% in test [6].

Turning to `C/C(=N\Nc1ccc2ccccc2n1)c1ccccc1O`, the growth inhibition is -19% in test [1]; -25.4% in test [2]; -37.3% in test [3]; -25.8% in test [4]; -66.5% in test [5]; -3.5% in test [6].

On to `CCCCCCC(O)CC[C@H]1CCC[C@@H](C)N1` (stereo partly specified), for which the growth inhibition in test [1] is 46%; in test [2], 26.3%; in test [3], 39.5%; in test [4], 38.9%; in test [5] it was 45.5%; in test [6] it was 38.5%.

As to `CC/C=C\CCOC(=O)C1OC1c1ccccc1` (stereo unspecified), the growth inhibition in test [1] is 8.15%; in test [2], 17.3%; in test [3], -8.75%; in test [4], 10.9%; in test [5], 0%; in test [6], 1.5%.

Take `O=C(O)c1cccc2c1C1CCC2c2cccc(C(=O)O)c21`: the growth inhibition in test [1] is -29.2%; in test [2], 0.95%; in test [3], 15.6%; in test [4], 3.05%; in test [5] it was -2.6%; in test [6] it was 9.7%.

In the case of `CC(=O)OCC1OC(n2cnc3c(N)ncnc32)CC1OC(C)=O` (stereo unspecified), the growth inhibition is -1.7% in test [1]; -1.75% in test [2]; -1.25% in test [3]; -47.5% in test [4]; 15.5% in test [5]; -18.6% in test [6].

With `[O-][N+]1(CC[N+]2([O-])CCCCC2)CCCCC1`, the growth inhibition in test [1] is -16.8%; in test [2], -4.9%; in test [3], 1.7%; in test [4], -37.3%; in test [5], -0.65%; in test [6], 15.8%.

For the compound `O=C1C=C(Oc2ccccc2)C(=O)C=C1Oc1ccccc1`, the growth inhibition in test [1] is -8.15%; in test [2], -3.55%; in test [3], -27.1%; in test [4] it was -23.8%; in test [5], 14.3%; in test [6], -11.1%.

Regarding `CSc1cccc(NC(=S)NN/C(=N/S(=O)(=O)c2ccccc2)N2CCCC2)c1`, the growth inhibition in test [1] is 6.3%; in test [2], -17.6%; in test [3] it was -1.35%; in test [4], 2.3%; in test [5], -2.9%; in test [6] it was -1.2%.

As to `NC(=O)N/N=C1\CCc2ccccc2C1`, the growth inhibition in test [1] was 12.8%; in test [2] it was -12.3%; in test [3], -25.8%; in test [4] it was 22.4%; in test [5], -42.3%; in test [6] it was -2.8%.

Take `CCCCOP(=O)(OCCCC)/C(C#N)=C/c1ccc(C)o1`: the growth inhibition in test [1] is -21.2%; in test [2], -40.8%; in test [3], -4.85%; in test [4], -35.4%; in test [5], -4.7%; in test [6], 10.1%.

As to `C/C=C/C1OCCC(C)O1` (stereo unspecified), the growth inhibition in test [1] was 41.3%; in test [2], -12%; in test [3], 9.1%; in test [4], 21.1%; in test [5], 4.95%; in test [6], 11%.

On to `COc1ccc(NC(=O)C(Br)C(Br)c2ccccc2)c(Cl)c1` (stereo unspecified), for which the growth inhibition in test [1] is 96.8% (active); in test [2], 97.2% (active); in test [3], 97.2% (active); in test [4], 97.3% (active); in test [5] it was 97% (active); in test [6], 97.2% (active).

With `Cc1ccccc1NC(=O)c1ccccc1Cl`, the growth inhibition was -19.3% in test [1]; -18.6% in test [2]; -6.9% in test [3]; -31.8% in test [4]; -19.1% in test [5]; -25.6% in test [6].

`COc1ccc(-c2onc3ccc(Cl)cc23)cc1`: the growth inhibition in test [1] is -9.1%; in test [2] it was 4.1%; in test [3] it was 17.4%; in test [4] it was -63.5%; in test [5] it was 7.35%; in test [6], 21.4%.

On to `Cc1ccc(NC(=S)SCc2ccc([N+](=O)[O-])cc2)cc1C`, for which the growth inhibition was 16.5% in test [1]; 14.8% in test [2]; 8.6% in test [3]; -8.9% in test [4]; 12.9% in test [5]; 2.95% in test [6].

In the case of `Cc1ccc(S(=O)(=O)OC2COC3C2OC2OC(C)(C)OC23)cc1` (stereo unspecified), the growth inhibition in test [1] was 19.1%; in test [2], 11.2%; in test [3] it was 0.2%; in test [4], -9.1%; in test [5] it was 7.4%; in test [6], 0.35%.
